DUSP3 inh: DUSP3 (human) phosphatase inhibition; P51452; inhibition, % at 13.3 µM; 290,000 compounds, 0.52% hits; recombinant VHR phosphatase, pNPP absorbance; in the data active = inhibition above about 50%
3CLpro inhibitor: SARS-CoV 3CLpro protease inhibition; P0C6X7; recombinant SARS-CoV 3CLpro, quenched FRET peptide cleavage; inhibition, % at 6 µM; 290,000 compounds, 0.14% hits; AID 1706; in the data active = inhibition above about 12%
CCHFV vOTU inh: blocks the CCHF virus ovarian tumor domain protease; 370,000 compounds, 0.55% hits; CCHFV vOTU protease, Pep-AMC fluorescence; inhibition, % at 11.5 µM; in the data active = inhibition above about 30%; note: 0% = vehicle wells with enzyme and 100% = no enzyme wells
RecA splice inh: inhibitors of M. tuberculosis RecA intein splicing | cell-free RecA intein splicing, fluorescence | inhibition, % (no concentration beside the values) | 290,000 compounds, 0.75% hits | AID 2221 | P9WHJ3; in the data active = inhibition above about 30%;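 note: 0% = vehicle wells and 100% = reference inhibitor control wells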
Target sequence (P9WHJ3 whole entry, looked up, canonical isoform): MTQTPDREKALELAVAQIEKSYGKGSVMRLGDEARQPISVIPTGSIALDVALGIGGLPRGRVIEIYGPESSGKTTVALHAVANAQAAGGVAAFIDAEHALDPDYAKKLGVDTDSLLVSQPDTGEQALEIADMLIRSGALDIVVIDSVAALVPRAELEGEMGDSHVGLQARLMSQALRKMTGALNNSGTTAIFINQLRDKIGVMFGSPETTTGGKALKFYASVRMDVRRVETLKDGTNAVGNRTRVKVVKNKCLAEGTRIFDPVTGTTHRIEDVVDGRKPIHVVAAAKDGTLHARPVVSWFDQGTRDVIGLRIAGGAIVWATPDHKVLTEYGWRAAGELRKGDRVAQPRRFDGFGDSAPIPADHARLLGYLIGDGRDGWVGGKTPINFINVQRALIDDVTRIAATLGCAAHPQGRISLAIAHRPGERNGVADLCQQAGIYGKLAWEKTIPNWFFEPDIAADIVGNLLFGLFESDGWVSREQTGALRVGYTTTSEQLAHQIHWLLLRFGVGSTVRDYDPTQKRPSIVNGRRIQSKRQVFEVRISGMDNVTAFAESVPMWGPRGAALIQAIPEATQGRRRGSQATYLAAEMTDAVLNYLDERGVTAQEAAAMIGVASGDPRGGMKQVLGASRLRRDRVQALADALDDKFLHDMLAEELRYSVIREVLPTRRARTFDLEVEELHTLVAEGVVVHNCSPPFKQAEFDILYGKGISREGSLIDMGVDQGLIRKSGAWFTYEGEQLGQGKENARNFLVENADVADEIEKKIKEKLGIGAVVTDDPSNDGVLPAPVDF
Active calls of the source: *; / = not tested or not shown. This is a sample that favours compounds with a hit; in the whole collection about 1.5% have one here.

SMILES	DUSP3 inh	3CLpro inhibitor	CCHFV vOTU inh	RecA splice inh
Cc1cc(C(=O)CCl)c(C)n1CCc1ccccc1	-1	8	-4	40*
COc1ccccc1NC(=O)N(CCN(C)C)Cc1cc2cc(C)ccc2[nH]c1=O	52*	-1	1	1
CCCCOc1ccc(C(=O)C(CN2CCOCC2)c2ccccc2)cc1 (stereo not given)	8	3	8	32*
O=Cc1ccc2ccc3cccnc3c2n1	57*	4	-10	-6
O=C(c1ccccc1)[C@@H]1[C@@H](C(=O)c2ccc(F)cc2)[C@@]2(C(=O)Nc3ccccc32)[C@H]2c3ccccc3C=CN12	5	-7	84*	31*
CCCN(CC(=O)Nc1ccccc1OC)C(=O)CCNC(=O)c1ccccc1OC	/	/	-12	-7
COC(=O)c1sc(N)c(C(=O)OC)c1COC(=O)c1c(C)noc1C	10	-4	5	3
NC(=O)c1cc(S(=O)(=O)NCc2ccccc2)cs1	-20	-6	13	1
COc1ccc2c3c(ccc2c1)C(=O)/C(=C/O)CC3	/	/	-1	/
N#CC(C#N)=NNc1ccc(S(=O)(=O)N2CCCC2)cc1	-1	0	19	30*
Cc1cc(C(=O)CCl)c(C)n1Cc1ccco1	12	25*	-9	18
CCOC(=O)[C@@]12CCCC3=C1N(CCC3)C(=O)[C@H]2CC(=O)NCc1ccc(C)o1	/	/	-6	/
O=C(O)c1ccccc1NS(=O)(=O)c1ccc(NN=Cc2cccc(Cl)c2)c([N+](=O)[O-])c1	/	/	11	/
COc1ccc(NS(=O)(=O)c2ccc(-c3cnc(C4CC4)o3)cc2)cc1OC	52*	-5	9	4
O=C(Oc1ccc(C(=S)N2CCOCC2)cc1)c1ccc([N+](=O)[O-])cc1[N+](=O)[O-]	4	-2	-17	46*
COc1ccccc1N1CCN(C2CCCN(Cc3ccccc3OCCO)C2)CC1 (stereo not given)	59*	-4	-2	1
CCC(C)[C@H](NC(=O)N1CCC(C)CC1)C(=O)OC (stereo not given in full)	-4	4	4	2
COc1ccccc1C(=O)NC(=S)Nc1cccc2cc(O)ccc12	5	2	15	13
O=C(c1cccc([N+](=O)[O-])c1)N1CCCC(C(=O)N2CCN(c3ccccc3)CC2)C1 (stereo not given)	21	-2	-11	0
COc1ccccc1NC(=O)C1CC(C(C)C)OC1=O (stereo not given)	/	/	-6	-1
O=C(NCc1cccc2ccsc12)c1cccs1	/	/	1	/
Cc1nn(-c2ccccc2)c2c1C(c1c(C)[nH]c(C#N)c1C)C(C#N)=C(N)O2 (stereo not given)	13	-6	24	10
Cc1ccccc1-c1cccc([C@@H]2C[C@H]3[C@H](CON3C)CN2Cc2cc(Cl)cc(Cl)c2)c1	/	/	-6	/
S=C(NCCCN1CCOCC1)Nc1cccc(-c2nnc3n2CCCCC3)c1	-1	-4	-9	1
O=C(COc1ccccc1)Nc1ccc(S(=O)(=O)N2CCCCCC2)cc1	20	-4	22	0
SMILES	DUSP3 inh	3CLpro inhibitor	CCHFV vOTU inh	RecA splice inh
CC1(C)CC(NS(=O)(=O)c2ccc(Cl)cc2)CC(C)(C)N1	54*	1	-5	-4
CC(Nc1c[nH]c(=O)[nH]c1=O)c1ccccc1 (stereo not given)	1	4	-8	61*
COC(C(=O)Nc1ccnn1C1CCN(C(=O)c2ccc(C)cc2)CC1)c1ccccc1 (stereo not given)	51*	-1	-6	2
c1ccc(-c2ccc3c(c2)NCCN3)cc1	52*	0	-26	-3
COc1nccnc1NS(=O)(=O)c1ccc(NC(=S)NC(=O)/C=C/c2ccccc2)cc1	-5	-2	9	1
COc1ccc(C(=O)NCc2cnn(C)c2)cc1OC1CCN(C(C)C)CC1	-26	-2	0	-1
N#Cc1ccc(COC(=O)c2cccnc2Cl)cc1	59*	-1	-2	-1
CCCn1cnnc1CNC(=O)C1CCC(=O)N(CCc2ccc(OC)cc2)C1 (stereo not given)	2	2	6	-2
CCN1CCN(C(c2ccccc2)c2nnnn2Cc2ccc3c(c2)OCO3)CC1 (stereo not given)	52*	-3	8	1
CCn1c(=O)c(=O)[nH]c2cc(C(=O)NCc3ccc(F)cc3)ccc21	23	-5	3	/
O=C(Oc1ccccc1F)c1ccc2c(=O)n3c(nc2c1)CCC3	/	/	1	12
CC(C)(C)NC(=S)Nc1ccc(Br)cc1	-3	4	-4	-1
O=C(CSc1nnc(CNC(=O)c2ccco2)o1)Nc1ccc(F)cc1F	52*	-5	11	-3
CCOC(=O)[C@@]12CCC3=C1N(CCC3)C(=O)[C@H](CC(=O)NCC13CC4CC(CC(C4)C1)C3)C2	/	/	3	/
CCC(NC(=O)c1ccc2nc(Cc3ccc(OC)cc3)oc2c1)c1ccncc1 (stereo not given)	-31	0	2	-1
CN(Cc1c(C(=O)N/N=C/c2cccc(F)c2)nnn1-c1nonc1N)c1ccccc1	16	4	6	7
CC(C)CCNC(=O)c1onc(CSc2ccccc2)c1C(=O)NCCC(C)C	/	/	9	0
Nc1nc(SCC(=O)NC2CCCCC2)n[nH]1	10	0	-3	-2
O=Cc1ccc2cccnc2n1	-12	-5	-16	1
Cc1cc(/C=C(\C#N)C(=O)NCc2ccccc2)cc(C)c1O	52*	0	0	1
CCC(NS(=O)(=O)c1ccc(C)cc1)C(=O)N1CCN(c2ccccn2)CC1 (stereo not given)	50*	-4	4	-2
Cc1oc(-c2ccc(Cl)cc2)nc1CN1CCCC(C(=O)N2CCN(C(=O)c3ccco3)CC2)C1 (stereo not given)	52*	3	9	-1
CCC(=O)N(C(=O)CC)N1CCN(c2ccncc2S(=O)(=O)N2CCCCC2)CC1	10	-3	-6	/
COc1ccc(NC(=O)CSc2nc3[nH]ncc3c(=O)[nH]2)c(OC)c1	/	/	20	-3
Cc1ccc2c(c1)-c1c(cnn1CC(=O)NCCc1ccc(O)cc1)CO2	/	/	2	/
SMILES	DUSP3 inh	3CLpro inhibitor	CCHFV vOTU inh	RecA splice inh
CCCc1[nH]nc2c1C1(C(=O)N(C(C)C)c3ccccc31)C(C#N)=C(N)O2 (stereo not given)	18	-2	0	4
Cc1ccc(/C(N)=N/OC(=O)C(C)c2ccc([N+](=O)[O-])cc2)cc1 (stereo not given)	20	-1	0	11
Cc1cc(O)ccc1-c1ccc2nncn2c1	/	/	-6	/
CN(c1c2c(nc3ncnn13)CCCC2)C1CCCCC1	/	/	2	/
CCCOc1cccc(-c2nc3ccccc3c(=O)o2)c1	7	4	9	43*
CCC1CCCCN1CCCNC(=O)C1CCCN(c2ncnc3c2nc2n3CCCCC2)C1 (stereo not given)	57*	-1	-4	-1
Cc1ccc(-n2ncc3c2CC(C)(C)CC3NC(=O)CCN2CCCO2)cc1 (stereo not given)	-5	3	11	0
COc1cc(C(=O)C(=O)c2cc(OC)c(O)c(OC)c2)cc(OC)c1O	53*	-3	-15	6
CCCCN(C)S(=O)(=O)c1cc2c3c(c1)CCC(=O)N3CCC2	56*	-3	4	-1

Screening results: PubChem BioAssay, several laboratories
